# Measurements from publication PMC5540273 (PLoS ONE, 2017).
# What was measured:
# [1] = test system: T1, VEGFR2
# T1 construct: gene KDR
# [2] = test system: WEE2
# [3] = test system: WNK4
# [4] = test system: T2, YANK1
# T2 construct: gene STK32A
# [5] = test system: T3, YANK3
# T3 construct: gene STK32C
# [6] = test system: T4, YSK1
# T4 construct: gene STK25
# 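Further: kd values determined as follow-up on hits from a single-replicate KINOMEscan panel screen.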
smiles,measurement,setting,value
Cn1ccc2ncnc(Oc3ccc(NC(=O)Nc4ccccc4)cc3)c21,Kd,[1],0.045 µM
CCn1c(-c2cccnc2O)nc2cnccc21 [SB-736715],Kd,[2],> 10 µM
Cc1ccc(-c2cc(-c3c[nH]nc3-c3ccccn3)ccn2)cc1 [GW684088],Kd,[3],> 10 µM
Cn1cncc1-c1ccc2ncnc(Nc3ccc(OCc4ccccc4)cc3)c2c1 [GW320571],Kd,[4],> 10 µM
Nc1ncnc2[nH]c(-c3ccccc3)nc12 [AH5015],Kd,[4],> 10 µM
CCCc1ccc(S(=O)(=O)NC2CCN(c3ccnc(Nc4ccc(F)cc4)n3)C2)cc1 (stereo not drawn) [GSK1379715],Kd,[5],> 10 µM
same,Kd,[6],> 10 µM
CS(=O)(=O)c1ccc(-c2nc3n(c2-c2ccncc2)CCC3)cc1 [SKF-105942],Kd,[5],> 10 µM
CCn1c(-c2ccccn2)nc2cnccc21 [SB-736398],Kd,[6],> 10 µM
